The campaign covered roughly 2,100 compounds. About 1,100 (52%) were called active. Inconclusive results (about 29%) are left out. The set was probably picked from earlier hits. This is one part of the list. Unmarked numbers belong to inactive results. Calls follow the shape of the dose curve; as a rule, active = well fitted inhibition curve with a large enough effect; inconclusive = small, poorly fitted or top-dose-only effect; inactive = no such curve, though single readings can be large or run the other way.
% is scaled to controls: 0 for no effect and ±100 for the full control effect; potency is read from the fitted curve at half-maximal effect.

The assay deals with DNA dC->dU-editing enzyme APOBEC-3F (Homo sapiens) (UniProt Q8IUX4). The experiment in a line: qHTS for inhibitors of Vif-A3F interactions: Cherry picks counterscreen. Also: nearly all actives have a fitted effect of over 65% in size. The note with it: HeLa A3F-eYFP/Vif cells, eYFP fluorescence, 24 h; series mostly up to 46.1 µM; activity, negative = inhibitor: at the top concentration. The method, boiled down: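 HeLa cells stably expressing A3F-eYFP and Vif, cultured overnight, then treated 24 h at 37 degrees C with compounds at several concentrations; yellow fluorescence (488 nm Ex/500-530 nm Em) imaged on Acumen; MG132 positive control.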
Sequence of DNA dC->dU-editing enzyme APOBEC-3F (Homo sapiens) (Q8IUX4 whole entry, looked up): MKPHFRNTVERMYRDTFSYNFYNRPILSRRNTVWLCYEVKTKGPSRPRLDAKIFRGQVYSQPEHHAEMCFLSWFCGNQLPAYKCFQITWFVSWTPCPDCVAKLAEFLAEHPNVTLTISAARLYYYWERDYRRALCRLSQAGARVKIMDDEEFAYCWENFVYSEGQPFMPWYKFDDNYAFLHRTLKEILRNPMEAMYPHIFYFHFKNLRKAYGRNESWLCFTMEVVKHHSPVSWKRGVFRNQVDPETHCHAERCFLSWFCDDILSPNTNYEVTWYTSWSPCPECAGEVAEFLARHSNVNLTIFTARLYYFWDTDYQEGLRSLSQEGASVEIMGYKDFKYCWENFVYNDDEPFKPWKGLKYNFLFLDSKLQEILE
For orientation: Quantitative high-throughput screening tests each substance at several concentrations.
Regarding `N#CC(C(=S)Nc1ccccc1)c1nc2ccccc2[nH]1` (stereo not given), the “activity, negative = inhibitor” value was -11.5%.
For `Cc1ccc(NC(=O)/C(C#N)=C\c2ccc(-c3ccc(Cl)cc3)o2)c(C)c1`, the Potency was 13 µM (active).
For `CC1=CN2C(=N)/C(=C/c3ccc([N+](=O)[O-])o3)C(=O)N=C2S1`, the Potency was 14 µM (active).
For the molecule `COc1cc(/C=C/C(=O)c2ccc3c(c2)OCCO3)cc(Br)c1OCC(=O)N(C)C`, the Potency is 14 µM (active).
For `O=C(Nc1cc(Cl)ccc1-n1cncn1)c1ccc([N+](=O)[O-])s1`, the Potency is 14 µM (active).
The same measure, in the same setting: as for `Cc1cc(N(C)C)c(C)cc1/C=C/c1ccnc2ccccc12`, the figure is 8.2 µM (active).
Take `CCOc1ccccc1Nc1nnc(-c2cc3cc(Cl)ccc3oc2=O)s1`: the Potency is 5.17 µM (active).
In the case of `CCOC(=S)SCC(=O)N1CCc2cc(OC)ccc2C1C1C(=O)CCCC1=O` (stereo not given), the Potency is 15.8 µM (active).
For the molecule `CCOC(=O)c1ccc(N=Nc2c(C)c(C#N)c(O)[nH]c2=O)cc1`, the “activity, negative = inhibitor” value is -26.8%.
On to `COc1ccc(C(C)(O)c2nc(-c3ccccc3OC)cs2)cc1` (stereo not given), for which the Potency was 12.5 µM (active).
As to `N#C/C(=C\c1cccc(O)c1)c1nc2ccccc2o1`, the Potency was 7.9 µM (active).
With `Cc1ccc(Cn2c(SCc3ccc(C(=O)NC4CCCC4)cc3)nc3ccncc32)cc1`, the “activity, negative = inhibitor” value was -1.67%.
Take `C[C@@H]1O[C@@H](O[C@@H]2C(=O)c3c(O)cc(O)cc3O[C@H]2c2ccc(O)c(O)c2)[C@H](O)[C@H](O)[C@H]1O`: the “activity, negative = inhibitor” value was 4.26% [at 36.9 µM].
As for `COc1cc2c3nnc(-c4ccccc4)c-3cn(Cc3ccccc3F)c2cc1OC`, the Potency is 3.66 µM (active).
For `C/C(=N\NC(=O)C(C)n1nc(C)c([N+](=O)[O-])c1C)c1ccccc1O` (stereo not given), the “activity, negative = inhibitor” value is -0.91%.
With `COc1cccc(C(=O)Nc2ncc3c(n2)CC(c2ccc(OC)cc2OC)CC3=O)c1` (stereo not given), the Potency is 11.2 µM (active).
With `COc1ccc(-c2cnc3c(c2)CCC3(C#N)C#N)cc1`, the Potency was 14 µM (active).
Consider `CCN1C(=O)/C(=C2/Sc3ccc(OC)cc3N2C)SC1=Nc1cccc(O)c1`, for which the Potency was 17.7 µM (active).
As to `CC[N+](C)(C(=O)O)/C(=C\c1ccccc1)c1ccnc2ccccc12` (stereo not given), the Potency was 18.4 µM (active).
With `Cc1cc2nc3c(=O)n(CCc4ccccc4)c(=O)[nH]c3nc2cc1N`, the Potency was 5.17 µM (active).
Consider `CC1=Nc2ccc(C)cc2/C1=C/c1c(N)n2oc(C)cc2nc1=O`, for which the Potency was 20.6 µM (active).
As for `Cc1ccccc1-n1c(/C=C/c2c(C)n(C)c3ccccc23)nc2ccccc2c1=O`, the Potency was 18.4 µM (active).
In the case of `Nc1c(C(=O)c2ccccc2)sc2nsc(SCCN3CCOCC3)c12`, the Potency was 7.31 µM (active).
With `CN1C(=O)c2cccc(NCCCN3C(=O)c4ccccc4C3=O)c2C1=O`, the Potency was 18.4 µM (active).
As to `O=S(=O)(Nc1nc2ccccc2nc1N1CCN(c2ccccc2)CC1)c1ccc(F)cc1`, the Potency was 18.4 µM (active).
Regarding `COc1ccc(NC(=O)c2oc3ccc(S(=O)(=O)N4CCOCC4)cc3c2C)cc1`, the “activity, negative = inhibitor” value is -10.1% [at 36.9 µM].
With `COc1ccc(/C=N/NC(=O)c2cccnc2)cc1CSc1ccccn1`, the Potency is 3.14 µM (active).
Still for that read-out and setting: as for `Cc1ccc(C(=O)c2cc([N+](=O)[O-])ccc2N2CCOCC2)cc1C`, the figure is 1.77 µM (active); as for `Oc1ccc(-c2nc(-c3ccc(O)c(O)c3)cs2)cc1`, 1.25 µM (active).
Same read-out and setting: as for `CCc1nc(Nc2ccc3nccnc3c2)c2oc3ccccc3c2n1`, the figure is 23.1 µM (active).
Consider `COc1cc(C(=O)c2ccc3c(c2)OCO3)cc(OC)c1OC`, for which the Potency is 7.04 µM (active).
Take `O=C1N/C(=N\N=C\c2ccco2)SC1Cc1ccccc1[N+](=O)[O-]` (stereo not given): the “activity, negative = inhibitor” value is 8.96%.
`CN(C)c1ccc(/C=C(/C(=O)c2ccc(Cl)cc2Cl)n2cncn2)cc1`: the Potency is 14 µM (active).
Still for that read-out and setting: as for `O=c1c(Cl)c2oc3ccccc3nc-2c2ccccc12`, the figure is 16.4 µM (active); as for `O=c1c2ccccc2sc2ccc(NCCCN3CCOCC3)cc12`, 16.4 µM (active).
Regarding `COc1ccc(NC(=O)C2(C)Cc3c(-c4cccc(NC(C)=O)c4)ccnc3O2)cn1` (stereo not given), the Potency was 7.04 µM (active).
With `O=C(NCc1cc(C(F)(F)F)ccc1Cl)c1cccc2c1C(=O)c1ccc(N3CCC(Cc4ccccc4)CC3)cc1S2(=O)=O`, the Potency was 14 µM (active).
Same read-out and setting: as for `Cc1ccc(N=C2NC(=O)/C(=C/c3cccn3C)S2)cc1`, the figure is 15.8 µM (active); as for `O=C1NC(=Nc2ccc(O)cc2)S/C1=C/c1ccco1`, 12.5 µM (active); as for `CC(C)N1CCc2c(sc(NC(=O)c3ccc(S(=O)(=O)N4CCOCC4)cc3)c2C#N)C1`, 20.6 µM (active).
`CCSc1nc2ccccc2n1C(=O)/C=C/c1ccc(OC)c(OC)c1`: the Potency is 4.98 µM (active).
Regarding `CCOC(=O)/C=c1/s/c(=C\c2c(OC)ccc3ccccc23)c(=O)n1CC(=O)NCC1CCCO1` (stereo not given), the Potency was 9.94 µM (active).
Take `O=C(CCc1ccccc1)Nc1ccc(Cl)cn1`: the Potency is 3.96 µM (active).
With `CC1(C(=O)NCc2ccco2)Cc2c(-c3cccc(C(N)=O)c3)ccnc2O1` (stereo not given), the Potency is 14 µM (active).
Regarding `CCOC(=O)c1ccc(Nc2nc3ccccc3nc2NS(=O)(=O)c2ccc(Cl)cc2)cc1`, the Potency is 14.6 µM (active).
Turning to `COc1ccccc1-c1nnc2sc(-c3cc4ccccc4o3)nn12`, the Potency is 5.59 µM (active).
Still for that read-out and setting: as for `c1ccc(-c2cnn3c(-c4ccccc4)c(-c4ccccc4)nc3n2)cc1`, the figure is 0.461 µM (active).
As for `O=C(N/N=C/c1ccc(Cl)cc1)c1cc(-c2cccnc2)nc2ccccc12`, the Potency was 4.44 µM (active).
Take `Cc1cc(C)c(S(=O)(=O)Oc2ccccc2[N+](=O)[O-])c(C)c1`: the Potency is 6.27 µM (active).
Regarding `CCc1ccc(/C=N/NC(=O)c2cc(-c3ccncc3)nc3ccccc23)s1`, the Potency is 4.98 µM (active).
For `O=C(NC(=S)Nc1ccc(-c2ccccc2)cc1)c1ccccc1`, the “activity, negative = inhibitor” value was 10.7%.
`CN1C2=CC=CC=CC2=[N+](C)C12C([N+](=O)[O-])=CC(=[N+]([O-])[O-])C=C2[N+](=O)[O-]` (stereo not given): the Potency was 12.5 µM (active).
For the molecule `Cc1ccc(-c2cc(NC=O)c3ncc(-c4cnn(C)c4)n3c2)cc1`, the Potency is 5.59 µM (active).
For `CCOc1ccc2nc(NC(=O)c3nc(SC(C)C)ncc3Cl)sc2c1`, the Potency was 11.6 µM (active).
The same measure, in the same setting: the figure for `Cn1cc(/C=C2\SC(=S)N(NC(=O)c3cccc(Cl)c3)C2=O)c2ccccc21` is 16.4 µM (active).
For `CC1CCN(C(=O)C(C)Sc2nc(-c3ccccc3)cc(C(F)(F)F)n2)CC1` (stereo not given), the “activity, negative = inhibitor” value is -2.71%.
In the case of `COc1cccc(N=C2NC(=O)/C(=C/c3cc([N+](=O)[O-])ccc3O)S2)c1`, the “activity, negative = inhibitor” value was -25.7%.
Consider `O=C1NC(=Nc2ccccc2Cl)S/C1=C\c1cc([N+](=O)[O-])ccc1O`, for which the “activity, negative = inhibitor” value is -9.23% [at 36.9 µM].
As to `CC(C)NC(=S)N/N=C1\CCCCc2ccccc21`, the “activity, negative = inhibitor” value is 1.48%.
Still for that read-out and setting: as for `CCOC(=O)c1c(-c2ccc(OC)cc2)csc1/N=C/C1C(=O)CCCC1=O`, the figure is -17.2%.
